Measured values reported in PubChem BioAssay (NCATS).
The source made the active and inactive calls. Calls follow the shape of the full dose curve.

These molecules were tested against Glucocorticoid receptor (Homo sapiens) (UniProt P04150) (assay: GR-EFC Redistribution (AID 451)). Conditions: CHO-K1 GR-EFC translocation, beta-gal luminescence, 2 h.
Outline: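 CHO-K1 cells expressing nuclear EA and GR-ED fragments of b-gal; compounds titrated up to 46 uM final, 2 h at 37 C. GR nuclear translocation read as complemented b-gal luminescence after 1 h RT detection.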
Potency is read from the fitted curve at half-maximal effect.

Sequence of Glucocorticoid receptor (Homo sapiens) (P04150 whole entry, looked up, the tested form may be a part): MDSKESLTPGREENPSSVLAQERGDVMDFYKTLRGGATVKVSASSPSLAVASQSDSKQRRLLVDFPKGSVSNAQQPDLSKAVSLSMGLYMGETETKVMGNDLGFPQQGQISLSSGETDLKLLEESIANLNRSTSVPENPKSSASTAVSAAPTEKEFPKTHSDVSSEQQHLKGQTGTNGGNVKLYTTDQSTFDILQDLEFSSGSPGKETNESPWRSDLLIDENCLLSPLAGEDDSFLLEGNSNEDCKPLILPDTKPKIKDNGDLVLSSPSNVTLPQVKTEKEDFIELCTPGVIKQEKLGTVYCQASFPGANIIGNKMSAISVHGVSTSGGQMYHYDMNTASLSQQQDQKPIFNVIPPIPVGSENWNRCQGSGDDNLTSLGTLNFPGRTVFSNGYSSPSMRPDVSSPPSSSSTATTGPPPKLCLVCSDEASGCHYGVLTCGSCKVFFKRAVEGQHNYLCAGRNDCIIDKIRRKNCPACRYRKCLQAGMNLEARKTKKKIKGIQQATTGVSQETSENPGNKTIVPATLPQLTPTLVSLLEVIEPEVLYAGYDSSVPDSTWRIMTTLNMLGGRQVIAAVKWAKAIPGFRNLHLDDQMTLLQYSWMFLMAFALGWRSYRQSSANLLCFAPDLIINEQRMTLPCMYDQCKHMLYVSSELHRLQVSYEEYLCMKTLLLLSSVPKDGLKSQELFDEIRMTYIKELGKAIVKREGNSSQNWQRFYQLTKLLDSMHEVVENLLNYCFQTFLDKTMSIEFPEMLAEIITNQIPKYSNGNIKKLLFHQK

| Structure (SMILES) | Potency |
| --- | --- |
| N[C@@H]1CCc2cc(O)c(O)cc2C1 | > 46 µM (inactive) |
| CC(C)n1cc2c3c(cccc31)[C@@H]1C[C@H](C(=O)O[C@@H](C)[C@H](C)O)CN(C)[C@H]1C2 | > 46 µM (inactive) |
| CC1(C)[C@@H]2CC[C@]1(C)CN(CCC[N+](C)(C)C)C2 | > 9.22 µM (inactive) |
| CC[C@H](CO)NC(=O)[C@@H]1C=C2c3cccc4[nH]cc(c34)C[C@@H]2N(C)C1 | > 46 µM (inactive) |
| CN1C[C@@H](CNC(=O)OCc2ccccc2)C[C@H]2c3cccc4c3c(cn4C)C[C@@H]21 | > 46 µM (inactive) |
| N[C@@H](Cc1cc(O)c(O)cc1O)C(=O)O | > 46 µM (inactive) |
| CNc1ccc2oc(C[C@@H]3O[C@@]4(CC[C@H]3C)O[C@@H]([C@@H](C)C(=O)c3ccc[nH]3)[C@@H](C)C[C@H]4C)nc2c1C(=O)O | > 46 µM (inactive) |
| COc1ccc2c(c1)[C@]13CCCC[C@@H]1[C@H](C2)N(C)CC3 | > 46 µM (inactive) |
| CC(C)(C)NC[C@H](O)c1ccccc1Cl | > 46 µM (inactive) |
| CC(C)(O)[C@H]1[C@H]2OC(=O)[C@@H]1[C@]1(O)C[C@H]3O[C@]34C(=O)O[C@H]2[C@]14C (tested in a mixture with another compound) | > 46 µM (inactive) |
| C=CCN1CC[C@@]23CCCC[C@@H]2[C@@H]1Cc1ccc(O)cc13 | > 46 µM (inactive) |
| C[C@H](N)c1cccc(Cl)c1Cl | > 46 µM (inactive) |
| C=C(C)[C@@H]1CN[C@H](C(=O)O)[C@H]1CC(=O)O | > 46 µM (inactive) |
